EWS-Fli inh: blocks EWS/Fli oncoprotein-driven transcription; inhibition, % at 12.6 µM; A673 NR0B1-luciferase reporter, viability-normalised; 350,000 tested, 0.67% active; AID 651661;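 active = mean inhibition of at least 50% after viability correction, with every replicate also passing that limit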;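 note: firefly luciferase signal divided by Alamar Blue viability fluorescence both relative to DMSO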
PAX8 inh HTS: inhibitors of PAX8 transcriptional activity in RMG-I cells; RMG-I TPO-luciferase reporter, SteadyGlo, 24 h; inhibition, % at 12.6 µM; 360,000 tested, 1.2% active; AID 652154;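 active = mean replicate inhibition at least 60% with every replicate also reaching 60%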;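 note: luciferase light reporting Pax8 driven TPO promoter activity; plate controls were median of neutral control wells for no effect and mitoxantrone controls for full effect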
TROY signal inh: inhibitors of TROY-dependent NF-kB signaling; Q293 LMP1-TROYcd NF-kB luciferase reporter, 4 h; inhibition, % at 10 µM; 360,000 tested, 0.98% active;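 active = compounds whose plate-normalised and pattern-corrected inhibition of the luciferase reporter signal at the single screening dose is 50% or more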
LGR2 inh: blocks bursicon-induced cAMP signaling via Drosophila LGR2. HEK293 LGR2, CRE-luciferase, bursicon-stimulated, 4 h. inhibition, % at 9.99 µM. 380,000 tested, 0.35% active;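 active = drop in luminescence signal, shown as inhibition above about 50% in the replicate tests, limit read from the data, passing the limit was not always enough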;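 note: agonist challenge used bursicon conditioned medium at about half maximal strength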
TWEAK Fn14 block: blocks TWEAK-Fn14 interaction in a reporter cell assay; TWEAK-stimulated Fn14 reporter cells, luciferase luminescence, 8 h; inhibition, % at 10 µM; 360,000 tested, 2% active; AID 1159606; in the data active = inhibition above about 50%
LMP1 NFkB inh: Epstein-Barr LMP1 NF-kappaB reporter inhibition | LMP1-induced NF-kappaB luciferase reporter cells, luminescence | inhibition, % at 12.5 µM | 350,000 tested, 0.69% active | AID 504558; in the data active = inhibition above about 41%;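 note: 0% = neutral control wells and 100% = reference inhibitor control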
* marks the source's active call; other numbers are inactive results; . = no result shown; ! = not confirmed by another sample. In the library only some 3.1% were active in any assay of this set; here they are far more common.

SMILES	EWS-Fli inh	PAX8 inh HTS	TROY signal inh	LGR2 inh	TWEAK Fn14 block	LMP1 NFkB inh
C[C@@H]1CCCCO[C@H](CN(C)S(C)(=O)=O)[C@@H](C)CN([C@H](C)CO)C(=O)c2cc(NC(=O)Nc3ccccc3)ccc2O1	-5.5	-16.2	.	4.1	.	.
c1csc(-c2nc3c4ccccc4c4ccccc4c3[nH]2)c1	.	24.9	-17.2	.	69.3*	-11.4
O=C(O)CCCc1ccc2c(c1)CCc1ccccc1-2	63.0*	-34.4	27.3	-21.2	56.2*	24.0
C[C@H](CO)N1C[C@H](C)[C@H](CN(C)C(=O)c2cccc(F)c2)Oc2cc(-c3cccnc3)ccc2S1(=O)=O	1.1	.	.	8.8	.	.
COc1ccc(S(=O)(=O)Nc2ccc3c(c2)C(=O)N([C@@H](C)CO)C[C@H](C)[C@@H](CN(C)S(=O)(=O)c2ccccc2)OCCCC[C@@H](C)O3)cc1	-0.6	-14.0	.	3.6	.	.
Cc1ccc(C)c(N2CCN(C(=O)c3cc4c(C)nc5ccccc5c4o3)CC2)c1	13.5	7.5	52.3*	22.2	23.2	8.8
CCOC(=O)N1CCN(c2c(NCc3ccc(F)cc3)c(=O)c2=O)CC1	56.8*	24.8	2.6	-12.5	-3.7	4.9
C[C@@H]1CCCCO[C@@H](CN(C)Cc2ccccc2)[C@H](C)CN([C@@H](C)CO)C(=O)c2cc(NC(=O)Nc3ccc(C(F)(F)F)cc3)ccc2O1	-1.3	105.8*	.	12.0	.	.
COc1ccc(N=C2SC(CC(=O)Nc3ccccc3)C(=O)N2Cc2ccccn2)cc1 (stereo not drawn)	22.0	-7.8	-21.7	-39.2	-18.2	1.5
Cc1ccc(NS(=O)(=O)c2ccc(-c3cnc(C4CC4)o3)cc2)c(C)c1	52.1*	40.1	47.7	-16.5	17.6	14.7
O=C(NCC1CCCCC1)[C@@H]1N[C@@H]2c3ccc(C4=CCCC4)c(=O)n3C[C@@H]2[C@H]1CO	-10.0	.	.	6.3	.	.
Cc1c(NC(=O)C(C)OC(=O)c2c3c(nc4ccccc24)CCC3)c(=O)n(-c2ccccc2)n1C (stereo not drawn)	8.3	73.0*	-3.3	-13.0	19.9	3.2
O=C(CCN1C(=O)C2CCCCC2C1=O)Nc1nc2ccc(F)cc2s1 (stereo not drawn)	37.4	-161.1	72.6*	7.1	72.4*	11.0
Cc1nn(-c2ccccc2)c2nc(C(Cl)(Cl)Cl)[nH]c(=O)c12	15.4	0.4	51.2*	-0.3	12.4	1.8
Cc1ccccc1-c1ccc(C2[C@@H]3CN(C(=O)Nc4cccc(F)c4)C[C@H]2N3)cc1 (stereo partly drawn)	-4.3	85.1*!	.	10.8	.	.
Cc1ccc(S(=O)(=O)N2[C@@H](c3ccc(Cl)c(Cl)c3)C(C(=O)O)=C[C@H]2CC2CCCC2)cc1	6.9	28.0	67.1*	-2.2	11.0	-3.6
COc1ccc(/C=C2\SC(=O)NC2=S)cc1OC	14.4	-3.5	-16.9	-11.5	-19.1	-1.8
CCOC(=O)NC1CCc2cc(OC)c(OC)c(OC)c2-c2ccc(SC)c(=O)cc21 (stereo not drawn)	35.2	83.4*	-2.2	-17.2	3.1	-0.2
C=CCNC(=O)[C@H]1[C@@H]2C(=O)O[C@@H](c3ccccc3)[C@@H](c3ccccc3)N2[C@@H](c2ccc(OCCO)cc2)[C@]12C(=O)N(C(=O)OCCOC)c1ccc(C#Cc3ccc(OC)cc3)cc12	-9.3	26.5	.	.	.	.
COc1c2c(cc3oc(=O)c4c5ccc(O)cc5oc4c13)OC(C)(C)CC2	-76.9	.	76.7*	-16.4	76.7*	-111.0
C[C@H](CO)N1C[C@H](C)[C@@H](CN(C)C(=O)CN(C)C)Oc2ncc(-c3ccc(C(=O)N(C)C)cc3)cc2C1=O	-17.8	.	.	6.5	.	.
Cc1ccc(S(=O)(=O)Nc2cccc3c2O[C@H](CN(C)C(=O)Nc2ccc(C(F)(F)F)cc2)[C@H](C)CN([C@H](C)CO)C3=O)cc1	5.4	18.3	.	6.7	.	.
C[C@@H]1CCCCO[C@@H](CN(C)C(=O)Nc2cccc3ccccc23)[C@H](C)CN([C@@H](C)CO)C(=O)c2cc(NC(=O)C3CCCCC3)ccc2O1	-2.5	8.5	.	-1.9	.	.
C[C@@H]1CN([C@H](C)CO)C(=O)c2cc(NC(=O)Nc3ccc(F)cc3)ccc2O[C@H]1CN(C)Cc1ccc(Oc2ccccc2)cc1	2.1	.	.	19.5	.	.
Cc1ccc(S(=O)(=O)Nc2ccc3c(c2)CC(=O)N([C@@H](C)CO)C[C@@H](C)[C@H](CN(C)C(=O)Nc2ccc4c(c2)OCO4)O3)cc1	-5.7	-16.7	.	-4.7	.	.
O=C(c1ccco1)N1CCN(c2nc3ccccc3c(=O)n2-c2ccccc2)CC1	.	9.6	61.0*	.	-22.1	5.9
COc1ccc(S(=O)(=O)N(C)C[C@@H]2Oc3ccc(NS(=O)(=O)c4cccs4)cc3C(=O)N([C@@H](C)CO)C[C@H]2C)cc1	-1.6	.	.	2.9	.	.
